# Reference: article PMC7862700, “An all-to-all approach to the identification of sequence-specific readers for epigenetic DNA modifications on cytosine”
# How the values were obtained:
# Assay in all cases: DAPPL (digital affinity profiling via proximity ligation, sequencing); 10 mM Tris-HCl pH 7.5, 50 mM NaCl, 1 mM DTT, 4% glycerol, room temperature, 30 min; GST-TFs on glutathione beads, 16-mer random dsDNA library, 0.1% formaldehyde crosslink after washing; high values mean tight binding
# Conditions in all cases: protein: recombinant; tags: N-terminal GST; dsDNA, one strand shown
# [1] = target: T1, FLI1 (Homo sapiens, UniProt Q01543 1-452)
# T1 sequence: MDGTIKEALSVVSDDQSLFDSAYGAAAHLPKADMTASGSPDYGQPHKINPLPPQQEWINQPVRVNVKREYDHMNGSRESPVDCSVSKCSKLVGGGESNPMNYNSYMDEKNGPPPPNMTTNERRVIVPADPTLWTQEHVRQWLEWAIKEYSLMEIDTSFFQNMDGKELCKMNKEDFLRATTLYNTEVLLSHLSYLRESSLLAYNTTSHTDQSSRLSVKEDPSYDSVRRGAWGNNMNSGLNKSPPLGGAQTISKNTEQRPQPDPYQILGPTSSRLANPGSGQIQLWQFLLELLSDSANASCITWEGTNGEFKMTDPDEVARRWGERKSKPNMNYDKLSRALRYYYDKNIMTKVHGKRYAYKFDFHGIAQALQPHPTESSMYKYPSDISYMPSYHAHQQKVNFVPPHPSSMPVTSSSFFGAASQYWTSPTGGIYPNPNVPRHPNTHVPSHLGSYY
# Outline: (§1)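 Binding signal is given per hexamer as its read frequency for a factor divided by its frequency in the tag-only sample. GST-fused human transcription factors were expressed in yeast, captured on glutathione beads, barcoded with DNA and pooled with that sample, then incubated with 200 nmole of a 16-mer random double-stranded DNA library in Tris/NaCl/DTT/glycerol buffer for 30 min at room temperature. The pools were then washed, crosslinked, proximity-ligated, amplified by PCR and sequenced on an Illumina NextSeq500.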
# [2] = target: T2, ELK1 (Homo sapiens, UniProt P19419 1-428)
# T2 sequence: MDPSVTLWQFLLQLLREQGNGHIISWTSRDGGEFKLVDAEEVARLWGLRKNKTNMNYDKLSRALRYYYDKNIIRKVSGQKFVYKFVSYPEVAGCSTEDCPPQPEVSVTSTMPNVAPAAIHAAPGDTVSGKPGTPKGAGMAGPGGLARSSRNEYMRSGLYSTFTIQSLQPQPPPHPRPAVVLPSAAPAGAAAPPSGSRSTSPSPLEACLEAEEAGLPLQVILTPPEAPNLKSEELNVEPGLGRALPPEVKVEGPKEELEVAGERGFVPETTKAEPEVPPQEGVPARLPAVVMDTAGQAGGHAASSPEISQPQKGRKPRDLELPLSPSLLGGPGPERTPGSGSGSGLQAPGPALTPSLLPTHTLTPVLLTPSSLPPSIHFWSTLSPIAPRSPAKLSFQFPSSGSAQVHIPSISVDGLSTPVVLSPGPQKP
# Outline: as §1
# [3] = target: T3, GABPA (Homo sapiens, UniProt Q06546 1-454)
# T3 sequence: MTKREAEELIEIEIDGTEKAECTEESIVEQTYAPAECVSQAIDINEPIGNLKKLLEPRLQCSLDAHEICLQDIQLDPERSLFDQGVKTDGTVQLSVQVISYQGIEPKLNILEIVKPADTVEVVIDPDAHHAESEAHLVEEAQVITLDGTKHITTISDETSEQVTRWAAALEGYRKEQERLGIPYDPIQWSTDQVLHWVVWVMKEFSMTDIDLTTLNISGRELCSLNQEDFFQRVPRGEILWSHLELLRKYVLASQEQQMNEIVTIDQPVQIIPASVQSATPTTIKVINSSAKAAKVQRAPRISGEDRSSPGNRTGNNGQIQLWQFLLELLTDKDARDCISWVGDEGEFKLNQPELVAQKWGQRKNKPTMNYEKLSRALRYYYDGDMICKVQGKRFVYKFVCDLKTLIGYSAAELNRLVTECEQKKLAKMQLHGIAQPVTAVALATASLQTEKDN
# Outline: as §1
# [4] = target: T4, ERG (Homo sapiens, UniProt P11308 1-479)
# T4 sequence: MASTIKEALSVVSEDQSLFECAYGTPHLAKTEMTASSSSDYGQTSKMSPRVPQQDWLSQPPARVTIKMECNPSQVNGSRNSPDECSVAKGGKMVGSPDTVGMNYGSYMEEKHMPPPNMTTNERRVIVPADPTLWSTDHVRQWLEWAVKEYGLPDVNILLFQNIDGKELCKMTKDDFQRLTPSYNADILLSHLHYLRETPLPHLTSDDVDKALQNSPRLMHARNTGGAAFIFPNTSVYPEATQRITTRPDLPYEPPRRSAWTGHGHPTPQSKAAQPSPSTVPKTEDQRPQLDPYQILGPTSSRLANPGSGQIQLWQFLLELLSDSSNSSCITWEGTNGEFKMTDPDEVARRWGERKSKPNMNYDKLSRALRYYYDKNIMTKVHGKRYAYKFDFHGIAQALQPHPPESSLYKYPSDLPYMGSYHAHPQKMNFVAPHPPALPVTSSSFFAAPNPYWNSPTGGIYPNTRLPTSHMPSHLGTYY
# Outline: as §1
# [5] = target: ELF1 (Homo sapiens, UniProt P32519 1-619)
# Chain of ELF1 (P32519 whole entry): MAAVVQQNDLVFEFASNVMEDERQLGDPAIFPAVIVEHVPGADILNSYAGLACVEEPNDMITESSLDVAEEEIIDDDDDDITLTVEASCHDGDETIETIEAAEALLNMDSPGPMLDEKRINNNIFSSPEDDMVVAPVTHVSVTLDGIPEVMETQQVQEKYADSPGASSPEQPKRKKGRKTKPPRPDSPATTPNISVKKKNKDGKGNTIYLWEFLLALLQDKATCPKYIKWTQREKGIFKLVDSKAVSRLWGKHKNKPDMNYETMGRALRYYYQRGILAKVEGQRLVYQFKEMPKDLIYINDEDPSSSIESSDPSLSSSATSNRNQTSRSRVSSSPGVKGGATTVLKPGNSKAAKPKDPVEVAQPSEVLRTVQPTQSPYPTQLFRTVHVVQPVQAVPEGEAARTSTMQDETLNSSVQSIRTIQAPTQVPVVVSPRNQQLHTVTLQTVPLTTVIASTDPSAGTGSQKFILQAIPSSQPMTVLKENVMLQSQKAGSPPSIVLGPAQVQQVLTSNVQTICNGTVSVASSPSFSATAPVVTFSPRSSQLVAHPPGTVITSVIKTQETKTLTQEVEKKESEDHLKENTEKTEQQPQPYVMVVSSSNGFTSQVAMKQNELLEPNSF
# Outline: as §1
# [6] = target: T5, EHF (Homo sapiens, UniProt Q9NZC4 1-300)
# T5 sequence: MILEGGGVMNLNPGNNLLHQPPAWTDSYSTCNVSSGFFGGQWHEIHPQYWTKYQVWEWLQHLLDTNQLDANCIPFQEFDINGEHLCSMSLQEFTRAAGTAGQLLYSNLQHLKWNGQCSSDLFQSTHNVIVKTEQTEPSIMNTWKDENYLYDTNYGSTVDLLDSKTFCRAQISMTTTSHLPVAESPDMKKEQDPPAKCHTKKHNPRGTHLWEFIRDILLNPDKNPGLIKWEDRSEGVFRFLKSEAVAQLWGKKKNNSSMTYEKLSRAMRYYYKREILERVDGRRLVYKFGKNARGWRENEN
# Outline: as §1
# [7] = target: SPI1 (Homo sapiens, UniProt P17947 1-270)
# Outline: as §1
# [8] = target: SPIB (Homo sapiens, UniProt Q01892 1-262)
# Chain of SPIB (Q01892 whole entry): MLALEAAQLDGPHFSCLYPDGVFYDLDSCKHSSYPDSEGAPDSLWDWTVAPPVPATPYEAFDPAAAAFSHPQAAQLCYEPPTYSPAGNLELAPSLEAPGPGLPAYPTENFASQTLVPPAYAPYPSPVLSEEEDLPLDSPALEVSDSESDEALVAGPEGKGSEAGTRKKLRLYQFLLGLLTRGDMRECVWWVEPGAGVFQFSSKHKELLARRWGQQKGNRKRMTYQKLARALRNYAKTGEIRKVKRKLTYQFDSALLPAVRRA
# Outline: as §1
# [9] = target: T6, FEV (Homo sapiens, UniProt Q99581 1-238)
# T6 sequence: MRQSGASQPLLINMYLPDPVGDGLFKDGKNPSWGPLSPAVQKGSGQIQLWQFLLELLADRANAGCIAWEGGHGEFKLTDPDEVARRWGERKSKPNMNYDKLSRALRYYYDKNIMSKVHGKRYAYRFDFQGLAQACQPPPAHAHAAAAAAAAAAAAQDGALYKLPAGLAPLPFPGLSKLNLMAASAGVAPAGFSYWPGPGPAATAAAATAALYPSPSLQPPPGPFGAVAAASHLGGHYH
# Outline: as §1
# [10] = target: ETV5 (Homo sapiens, UniProt P41161 1-510)
# Chain of ETV5 (P41161 whole entry): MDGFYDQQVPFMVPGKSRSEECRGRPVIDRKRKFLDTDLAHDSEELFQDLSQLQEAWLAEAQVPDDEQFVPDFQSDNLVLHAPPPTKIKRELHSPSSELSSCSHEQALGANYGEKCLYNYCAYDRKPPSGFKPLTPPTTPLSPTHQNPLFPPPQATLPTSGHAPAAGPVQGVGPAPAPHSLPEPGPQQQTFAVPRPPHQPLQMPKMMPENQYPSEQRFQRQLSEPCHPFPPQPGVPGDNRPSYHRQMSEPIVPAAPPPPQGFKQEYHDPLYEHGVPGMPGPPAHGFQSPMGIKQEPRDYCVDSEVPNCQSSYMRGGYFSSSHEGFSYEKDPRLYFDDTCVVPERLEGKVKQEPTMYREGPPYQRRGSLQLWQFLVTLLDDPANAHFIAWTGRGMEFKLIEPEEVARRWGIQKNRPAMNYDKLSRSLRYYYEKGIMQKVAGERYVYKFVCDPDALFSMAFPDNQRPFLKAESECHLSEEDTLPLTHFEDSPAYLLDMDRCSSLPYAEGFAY
# Outline: as §1
# [11] = target: T7, SPIC (Homo sapiens, UniProt Q8N5J4 1-248)
# T7 sequence: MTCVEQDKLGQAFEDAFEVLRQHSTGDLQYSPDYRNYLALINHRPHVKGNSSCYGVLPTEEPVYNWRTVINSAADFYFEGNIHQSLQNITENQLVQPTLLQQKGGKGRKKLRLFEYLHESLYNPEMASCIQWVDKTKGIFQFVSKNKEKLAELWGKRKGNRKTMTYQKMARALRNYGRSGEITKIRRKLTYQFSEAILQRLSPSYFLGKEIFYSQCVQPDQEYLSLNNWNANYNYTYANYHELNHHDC
# Outline: as §1
# [12] = target: ELF4 (Homo sapiens, UniProt Q99607 1-663)
# Chain of ELF4 (Q99607 whole entry): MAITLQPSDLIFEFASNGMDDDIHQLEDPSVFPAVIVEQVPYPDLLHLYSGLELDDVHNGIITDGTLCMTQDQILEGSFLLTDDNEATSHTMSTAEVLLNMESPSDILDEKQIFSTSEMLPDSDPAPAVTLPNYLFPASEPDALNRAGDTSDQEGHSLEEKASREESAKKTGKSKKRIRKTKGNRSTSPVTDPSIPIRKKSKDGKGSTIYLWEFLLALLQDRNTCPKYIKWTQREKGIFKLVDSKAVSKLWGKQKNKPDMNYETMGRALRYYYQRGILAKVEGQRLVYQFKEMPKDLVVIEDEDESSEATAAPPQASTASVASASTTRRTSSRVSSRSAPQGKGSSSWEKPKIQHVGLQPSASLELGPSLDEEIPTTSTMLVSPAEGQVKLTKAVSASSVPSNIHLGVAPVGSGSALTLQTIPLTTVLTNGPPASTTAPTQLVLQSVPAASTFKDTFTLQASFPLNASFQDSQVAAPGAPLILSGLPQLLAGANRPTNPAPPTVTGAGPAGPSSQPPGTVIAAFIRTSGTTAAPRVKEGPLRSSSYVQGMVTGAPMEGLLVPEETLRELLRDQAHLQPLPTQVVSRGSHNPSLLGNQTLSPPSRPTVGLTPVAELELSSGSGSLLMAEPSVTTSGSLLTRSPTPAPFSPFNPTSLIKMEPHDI
# Outline: as §1
# [13] = target: ETV1 (Homo sapiens, UniProt P50549 1-477)
# Chain of ETV1 (P50549 whole entry): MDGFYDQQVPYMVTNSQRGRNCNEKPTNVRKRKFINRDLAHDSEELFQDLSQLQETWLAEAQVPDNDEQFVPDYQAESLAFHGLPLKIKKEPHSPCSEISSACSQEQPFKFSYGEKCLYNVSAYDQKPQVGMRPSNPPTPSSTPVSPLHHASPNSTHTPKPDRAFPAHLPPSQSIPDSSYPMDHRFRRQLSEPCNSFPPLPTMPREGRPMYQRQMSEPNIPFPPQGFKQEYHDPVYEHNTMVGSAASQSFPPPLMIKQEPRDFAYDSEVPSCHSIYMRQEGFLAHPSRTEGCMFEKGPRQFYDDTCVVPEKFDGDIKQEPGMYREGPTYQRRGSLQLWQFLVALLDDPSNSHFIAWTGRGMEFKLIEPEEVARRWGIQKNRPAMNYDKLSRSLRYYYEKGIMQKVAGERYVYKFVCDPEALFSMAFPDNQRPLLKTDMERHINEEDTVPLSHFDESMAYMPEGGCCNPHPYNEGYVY
# Outline: as §1
# [14] = target: T8, ETV3L (Homo sapiens, UniProt Q6ZN32 1-361)
# T8 sequence: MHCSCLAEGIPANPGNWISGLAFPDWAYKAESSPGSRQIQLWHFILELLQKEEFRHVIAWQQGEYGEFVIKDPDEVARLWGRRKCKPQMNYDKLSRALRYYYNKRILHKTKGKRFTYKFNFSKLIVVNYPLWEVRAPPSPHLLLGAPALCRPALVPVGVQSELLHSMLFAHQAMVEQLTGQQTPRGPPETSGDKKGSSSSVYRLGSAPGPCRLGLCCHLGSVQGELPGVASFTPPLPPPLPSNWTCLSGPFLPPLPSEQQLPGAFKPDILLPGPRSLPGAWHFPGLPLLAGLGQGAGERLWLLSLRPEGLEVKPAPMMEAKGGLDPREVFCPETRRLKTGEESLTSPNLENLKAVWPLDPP
# Outline: as §1
# [15] = target: T9, ETS2 (Homo sapiens, UniProt P15036 1-469)
# T9 sequence: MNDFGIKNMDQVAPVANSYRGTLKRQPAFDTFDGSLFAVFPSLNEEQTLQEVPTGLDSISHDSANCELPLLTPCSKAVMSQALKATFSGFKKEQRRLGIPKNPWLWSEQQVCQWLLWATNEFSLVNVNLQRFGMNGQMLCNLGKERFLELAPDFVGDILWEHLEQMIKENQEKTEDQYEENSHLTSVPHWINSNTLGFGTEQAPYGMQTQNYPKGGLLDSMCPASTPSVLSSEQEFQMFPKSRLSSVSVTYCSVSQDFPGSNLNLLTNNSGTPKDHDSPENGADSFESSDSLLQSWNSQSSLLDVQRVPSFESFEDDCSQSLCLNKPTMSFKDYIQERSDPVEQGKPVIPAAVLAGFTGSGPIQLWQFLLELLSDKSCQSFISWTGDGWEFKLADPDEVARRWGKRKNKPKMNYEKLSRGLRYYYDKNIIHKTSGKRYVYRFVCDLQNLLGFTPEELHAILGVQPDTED
# Outline: as §1
# [16] = target: T10, ELF5 (Homo sapiens, UniProt Q9UKW6-2 1-255)
# T10 sequence: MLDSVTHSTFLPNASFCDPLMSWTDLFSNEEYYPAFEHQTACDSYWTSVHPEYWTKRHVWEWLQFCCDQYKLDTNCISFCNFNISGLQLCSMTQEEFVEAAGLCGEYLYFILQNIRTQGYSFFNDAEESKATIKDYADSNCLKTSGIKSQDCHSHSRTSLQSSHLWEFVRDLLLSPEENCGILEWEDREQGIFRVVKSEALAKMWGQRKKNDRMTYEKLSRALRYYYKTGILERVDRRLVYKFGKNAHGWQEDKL
# Outline: as §1
# [17] = target: T11, ETV3 (Homo sapiens, UniProt P41162-2 1-143)
# T11 sequence: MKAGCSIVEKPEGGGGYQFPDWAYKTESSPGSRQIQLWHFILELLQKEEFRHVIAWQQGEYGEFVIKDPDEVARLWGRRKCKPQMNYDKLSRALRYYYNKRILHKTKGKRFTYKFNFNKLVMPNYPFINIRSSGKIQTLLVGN
# Outline: as §1
sequence,measurement,setting,value
GGGTTC,binding signal,[1],"1.06 fold enrichment (6-mer frequency, TF over GST control)"
same,binding signal,[2],"1.02 fold enrichment (6-mer frequency, TF over GST control)"
same,binding signal,[3],"1.01 fold enrichment (6-mer frequency, TF over GST control)"
same,binding signal,[4],"1.04 fold enrichment (6-mer frequency, TF over GST control)"
same,binding signal,[5],"1.11 fold enrichment (6-mer frequency, TF over GST control)"
same,binding signal,[6],"1.02 fold enrichment (6-mer frequency, TF over GST control)"
same,binding signal,[7],"1.11 fold enrichment (6-mer frequency, TF over GST control)"
same,binding signal,[8],"1.09 fold enrichment (6-mer frequency, TF over GST control)"
same,binding signal,[9],"1.03 fold enrichment (6-mer frequency, TF over GST control)"
same,binding signal,[10],"1.08 fold enrichment (6-mer frequency, TF over GST control)"
same,binding signal,[11],"1.02 fold enrichment (6-mer frequency, TF over GST control)"
same,binding signal,[12],"1.12 fold enrichment (6-mer frequency, TF over GST control)"
same,binding signal,[13],"1.08 fold enrichment (6-mer frequency, TF over GST control)"
same,binding signal,[14],"1.09 fold enrichment (6-mer frequency, TF over GST control)"
same,binding signal,[15],"1.07 fold enrichment (6-mer frequency, TF over GST control)"
same,binding signal,[16],"1.1 fold enrichment (6-mer frequency, TF over GST control)"
same,binding signal,[17],"1.1 fold enrichment (6-mer frequency, TF over GST control)"
